# Source: PubChem BioAssay (NMMLSC)
# Compounds with a hit are over-represented: about 0.4% of the library has one in this group of screens.
# Cdc42 wt: modulators of GTP binding to wildtype Cdc42, primary screen, biochemical, multiplex bead flow cytometry, Bodipy-GTP. Cell division control protein 42 homolog (Homo sapiens), P60953. GST-Cdc42 beads; actives lie on both sides. percent activity (GTP binding), % at 10 µM. 0.2% of 190,000 active. AID 761, 2007;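 active = percent activity GTP binding at least 20 points away from the 100% baseline, either down as inhibitor or up as activator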;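 also: median bead fluorescence of bound Bodipy-FL-GTP at 100 nM; 0% = excess unlabeled GTP control and 100% = no compound control; below 100% means less GTP binding so inhibitor and above means activator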
# Target sequence (P60953 whole entry, looked up): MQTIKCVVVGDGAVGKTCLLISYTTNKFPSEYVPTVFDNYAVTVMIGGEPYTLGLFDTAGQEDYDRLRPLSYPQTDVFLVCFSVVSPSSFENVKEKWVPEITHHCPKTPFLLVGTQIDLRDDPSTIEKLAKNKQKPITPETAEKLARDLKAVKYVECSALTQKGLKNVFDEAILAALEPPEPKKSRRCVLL
# Rab7 wt modul: modulators of GTP binding to Rab7, primary screen, biochemical, wildtype, multiplex bead flow cytometry; Rab7 GTPase wild type (dog), Bodipy-FL-GTP binding; GST-Rab7 beads, fluorescent GTP binding; actives lie on both sides; untreated = 100%, excess cold GTP = 0%; GTP binding activity (percent of control), % at 10 µM; 0.055% of 190,000 active;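 active = fluorescent GTP binding to Rab7 beads changed by at least 20 points from the 100% baseline, either direction, mostly lower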;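 also: median green fluorescence of bound Bodipy-FL-GTP per Rab7 bead population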
# Rac1 mut GTP: GTP binding modulators of activated mutant Rac1, primary screen, biochemical, bead-based flow cytometry, multiplex, fluorescent GTP; Ras-related C3 botulinum toxin substrate 1 (Homo sapiens), P63000; GST-Rac1 activated beads; actives lie on both sides; 100% means binding = to untreated wells; percent activity (GTP binding), % at 10 µM; 0.11% of 190,000 active; AID 764, 2007;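 active = GTP binding at least 20 percentage points away from the 100% baseline, in either direction, so actives lie on both sides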
# Rab2A wt mod: modulators of GTP binding to Rab2A wildtype, primary screen, biochemical, dog, bead-based flow cytometry, multiplex; Ras-related protein Rab-2A (Canis lupus familiaris), P61105; GST-Rab2 wt beads, Bodipy-GTP binding; GTP binding activity, % at 10 µM; 0.19% of 190,000 active;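 active = GTP binding activity at least 20 points away from 100%, either lowered or raised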;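 also: 0% = beads with excess unlabeled GTP and 100% = no-compound control corrected for plate trend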
# HRas wt GTP bind: modulators of GTP binding to HRas wildtype, primary screen, biochemical, bead-based flow cytometry, multiplex. GST-Ras wt beads, Bodipy-FL-GTP binding; actives lie on both sides. AID 759, 2007. GTP binding activity, % at 10 µM. 0.14% of 190,000 active. GTPase HRas (Homo sapiens), P01112;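 active = GTP binding activity at least 20% away from the 100% baseline, either lowered as inhibitor or raised as activator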;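 also: 0% = unlabeled GTP competition control and 100% = no-compound control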
# Target sequence (P01112 whole entry, looked up): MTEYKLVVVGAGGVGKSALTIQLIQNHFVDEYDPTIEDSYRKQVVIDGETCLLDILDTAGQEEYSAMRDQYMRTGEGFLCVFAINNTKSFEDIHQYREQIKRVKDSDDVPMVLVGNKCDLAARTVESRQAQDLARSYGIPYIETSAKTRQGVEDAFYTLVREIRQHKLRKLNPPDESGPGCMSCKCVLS
# Rac1 wt modul: wildtype Rac1 GTP binding modulators, primary screen, biochemical, GST-Rac1 beads, flow cytometry, multiplex. Ras-related C3 botulinum toxin substrate 1 (Homo sapiens), P63000. fluorescent GTP binding; actives lie on both sides; 0 = cold GTP competed, 100 = untreated. GTP binding activity (% of control), % at 10 µM. 0.27% of 190,000 active. AID 757, 2007;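 active = GTP binding activity at least 20 points away from the 100% control level, either lower or higher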
# * hit, by the source's call; [ ] = dose if it differs, or a comment.
SMILES,Cdc42 wt,Rab7 wt modul,Rac1 mut GTP,Rab2A wt mod,HRas wt GTP bind,Rac1 wt modul
CCOC(=O)COc1ccc(C(=O)CC)cc1OC,96,104,97,100,99,99
CCOC(=O)c1c(C)[nH]c(C(=O)COC(=O)C(C)N2C(=O)C3CCCCC3C2=O)c1C (stereo not drawn),92,97,98,97,97,95
N#Cc1c(C(F)(F)F)cc(-c2ccc(Cl)cc2)[nH]c1=O,76*,78*,78*,81,81,78*
COc1ccc(CCNC(=O)CCCCCNc2nc(=S)[nH]c3ccccc23)cc1OC,97,101,95,92,94,94
O=C(CSc1ccc2nnc(-c3cccc(F)c3)n2n1)N1CCCc2ccccc21,88,95,89,89,87,79*
O=C(NC1CCCCC1)C(c1ccco1)N(Cc1ccco1)C(=O)c1ccco1 (stereo not drawn),100,98,98,98,64*,100
Cc1cc(C(=O)Oc2ccccc2C(=O)O)c(C)o1,120*[activator],104,119,116,110,127*[activator]
CCOC(=O)/C=C1\SCC(=O)N1CCOc1cccc(Br)c1,83,73*,84,79*,62*,86
O=C(CCN1CCCC1Cc1ccccc1)c1ccc2c(c1)OCCO2 (stereo not drawn),76*,90,83,84,85,84
C/C(=N/NC(=O)c1ccc(C)nc1)c1ccc2c(c1)CCCC2,101,96,96,97,99,101
O=C(O)c1ccc(NC(=S)NC2CCCCC2)cc1,100,102,101,100,101,100
Cc1ccc(Cl)c(NC(=O)CN2CCNC(=O)C2)c1Cl,96,95,96,96,95,95
Cn1c(=O)c2c(nc(N3CCc4ccccc4C3)n2C)n(C)c1=O,80*,85,83,81,81,69*
COc1ccc(-c2cc(-c3ccc(O)cc3)nc(N)c2C#N)cc1OC,81,83,85,79*,81,69*
O=C(C#Cc1ccccc1)c1ccc([N+](=O)[O-])cc1,82,94,77*,86,86,90
COCc1cc(C)nc(N/N=C/c2ccc(-c3ccc(C(=O)O)c(Cl)c3)o2)c1C#N,73*,97,86,77*,78*,67*
Cc1cc(-c2n[nH]c(=S)n2/N=C/c2cc([N+](=O)[O-])ccc2Cl)n[nH]1,85,87,85,74*,77*,71*
Oc1ccc(N=Cc2cc(Br)c(N3CCOCC3)o2)cc1,105,97,102,103,104,103
COc1cc(NC(=O)c2cccs2)c(OC)cc1NC(=O)CCC(=O)Nc1ccc2ncccc2c1,71*,90,87,71*,72*,74*
COC(=O)c1ccccc1C(=O)c1ccc2c(c1)NC(=O)CO2,94,96,92,95,96,93
O=C(c1ccc(F)cc1)C(C(=O)N1CCCCC1)n1ccccc1=O (stereo not drawn),98,104,97,99,99,100
